Data from PubChem BioAssay (NCI).
About 83,000 compounds went through this panel and 20% of them were active in at least one assay; those are over-represented in the sample as a whole.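 Cell lines were cultured in 96-well plates, exposed to a single compound concentration, and assessed for percent growth 48 hours later.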 Unmarked numbers belong to inactive results. Active and inactive are the calls of the source. Rule for the calls: active = growth percent below 10; inactive = the rest.

Assays:
Test in all cases: NCI-60 one-dose screen, 48 h (100 = growth as untreated, 0 = no growth, -100 = all killed)
Conditions in all cases: 10 µM unless noted
HCT-15 colon = tested on: HCT-15 colon
HT29 colon = tested on: HT29 colon
SNB-75 CNS = tested on: SNB-75 CNS
SNB-19 CNS = tested on: SNB-19 CNS
U251 CNS = tested on: U251 CNS
PC-3 prostate = tested on: PC-3 prostate
SK-MEL-5 melanoma = tested on: SK-MEL-5 melanoma
UACC-62 melanoma = tested on: UACC-62 melanoma
LOX IMVI melanoma = tested on: LOX IMVI melanoma
SK-MEL-28 melanoma = tested on: SK-MEL-28 melanoma

SMILES | growth (HCT-15 colon) | growth (HT29 colon) | growth (SNB-75 CNS) | growth (SNB-19 CNS) | growth (U251 CNS) | growth (PC-3 prostate) | growth (SK-MEL-5 melanoma) | growth (UACC-62 melanoma) | growth (LOX IMVI melanoma) | growth (SK-MEL-28 melanoma)
N#CSc1c[nH]c2cccc(/C=C/C(=O)/C=C(O)/C=C/c3cccc4[nH]cc(SC#N)c34)c12 | -79.1% (active) | -62.7% (active) | -23.1% (active) | -80.6% (active) | -91.9% (active) | -53% (active) | -87.5% (active) | -65.4% (active) | -94.8% (active) | -68.2% (active)
COc1ccc(C[n+]2c3ccccc3n3c4ccc(N)cc4ccc32)c(OC)c1OC | 101% | 39.2% | 61.4% | 15.5% | 8.81% (active) | 43.3% | 42.6% | 60.1% | 85.2% | 64.5%
O=C1c2ccccc2C(=O)C1c1ccc(Br)cc1 | 92.7% | 101% | 65% | 104% | 95.8% | 97.9% | 107% | 98.3% | 88.9% | 98%
CN1C(=O)/C(=C2\SC(=Nc3ccccc3)N(Nc3ccccc3)C2=O)c2ccccc21 | 105% | 119% | 78.9% | 95.9% | 100% | 86.6% | 99.3% | 81.3% | 93.5% | 105%
CC/C=C\C[C@H](O)C/C=C1/C(=O)C=C[C@@H]1C/C=C\CCCC(=O)O | 74.6% | 47.9% | 88.9% | 65% | 3.29% (active) | 61.3% | 60.3% | 27.7% | 17.4% | 54.4%
C=C1C(=O)O[C@H]2[C@H]1CC/C(COC(=O)NCc1ccc(Cn3c(=O)sn(-c4ccc(C#N)cc4)c3=O)cc1)=C\CC[C@@]1(C)O[C@@H]21 | 87.8% | 48.2% | 80.3% | 88.5% | 81.2% | 71.6% | 89.5% | 69.3% | 65.9% | 87.2%
C=C(C)[C@@H]1CCC[C@]2(C(=O)N3CCN(C)CC3)CC[C@]3(C)[C@@H](CC[C@@H]4[C@@]5(C)CC/C(=N\NC(=O)c6ccncc6)C(C)(C)[C@@H]5CC[C@]43C)[C@@H]12 | 92.1% | 98.8% | 77.7% | 83.5% | 99.8% | 87% | 92.9% | 87.4% | 89.3% | 95.5%
Cc1ccc(N2C(=O)CCC2=O)cc1 | 96.3% | 98.9% | 103% | 104% | 105% | 99.5% | 100% | 98% | 102% | 105%
C#CCOc1cccc(-c2ncnc3cc(NC(=O)C=C)ccc23)c1 | 24% | 10.8% | 10.6% | 50.6% | 51.4% | 37.2% | 68.5% | 34.6% | 34.1% | 70.5%
FC(F)(F)c1ccc(Cn2cc(CSc3nc4ccccc4s3)nn2)cc1 | 101% | 94.4% | 94% | 101% | 96.3% | 95.7% | 105% | 87.3% | 110% | 105%
Nc1nc(N)c(N=Nc2ccccc2)c(-c2ccccc2)n1 | 58.6% | 51.1% | -0.588% (active) | 69.5% | 72.4% | 35.8% | 46.9% | 41.4% | 42.6% | 76.2%
COc1ccc(/C=C(/c2ccccc2)[N+](=O)[O-])c(OC)c1 | -36.4% (active) | -19.2% (active) | 53.3% | -9.71% (active) | -59.8% (active) | -20.6% (active) | -25% (active) | -53.9% (active) | -83.5% (active) | -25.3% (active)
COc1ccc2nc(Cl)c(/C=C3\CC(c4ccccc4)=NN(c4ccccc4)C3=O)cc2c1 | 84.5% | 82.5% | 19.8% | 20.3% | 55.6% | 66.1% | 78.2% | 71.8% | 78.3% | 85.8%
N#CC1=C(N)Oc2ccc3ccccc3c2C1c1ccc([N+](=O)[O-])cc1 (stereo not given) | 87.6% | 105% | 61.7% | 86.8% | 94.2% | 69.8% | 86.2% | 77.3% | 74.6% | 99.1%
c1nc2ccc(-c3cc4ccc5[nH]ncc5c4c4c3CCCC4)cc2[nH]1 | 94.8% | 58% | 71.2% | 74.9% | 77.3% | 63.1% | 67.4% | 31.9% | 53.3% | 41.7%
COc1cc(/C=C/C(=O)/C=C(O)/C=C/c2ccc(OC(=O)C34CC5CC(CC(C5)C3)C4)c(OC)c2)ccc1OC(=O)C12CC3CC(CC(C3)C1)C2 | 99.3% | 104% | 90% | 101% | 104% | 101% | 105% | 98.8% | 95.3% | 100%
